Source: PubChem BioAssay AID1619 (SRMLSC, 2009)
Out of some 220,000 compounds screened, about 830 (0.38%) were called active.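 How the source made its calls: active means compound inhibiting the enzyme by more than half at any dose during confirmatory dose-response retesting; inconclusive means strong single-dose inhibitors picked by rank but not retested; inactive means the rest.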 Not all results are given here. Entries with a potency or affinity are not part of this list.

Molecular target: Leucine aminopeptidase (Plasmodium falciparum (isolate 3D7)) (UniProt Q8IL11)
Test: P. falciparum M17LAP inhibitors, primary screen, biochemical, fluorogenic H-Leu-NHMec substrate, 1536-well (AID 1619);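 further: plate controls were full reaction with DMSO carrier for no effect and no enzyme background for full effect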
Settings: recombinant M17LAP, H-Leu-NHMec fluorogenic kinetic assay; at 30 µM; stronger effect = higher value

Chain of Leucine aminopeptidase (Plasmodium falciparum (isolate 3D7)) (Q8IL11 whole entry, looked up): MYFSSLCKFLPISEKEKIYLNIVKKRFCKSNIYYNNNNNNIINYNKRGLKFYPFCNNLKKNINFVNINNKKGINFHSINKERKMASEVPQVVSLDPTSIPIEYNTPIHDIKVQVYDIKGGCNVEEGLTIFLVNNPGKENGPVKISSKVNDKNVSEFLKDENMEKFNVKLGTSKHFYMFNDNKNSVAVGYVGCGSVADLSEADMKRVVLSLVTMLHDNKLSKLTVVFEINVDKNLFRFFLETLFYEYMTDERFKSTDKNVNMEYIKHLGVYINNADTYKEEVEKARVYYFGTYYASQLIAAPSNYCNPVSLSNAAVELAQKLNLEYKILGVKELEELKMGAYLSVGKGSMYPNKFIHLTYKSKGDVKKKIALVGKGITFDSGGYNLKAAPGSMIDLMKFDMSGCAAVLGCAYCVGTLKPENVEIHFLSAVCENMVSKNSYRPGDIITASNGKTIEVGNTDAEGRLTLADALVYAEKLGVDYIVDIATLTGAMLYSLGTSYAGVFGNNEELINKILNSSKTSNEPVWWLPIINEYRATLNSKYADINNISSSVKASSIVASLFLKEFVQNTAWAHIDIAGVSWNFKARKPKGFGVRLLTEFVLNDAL

inhibition, inactive:
CC(=O)NC(=O)NC1OC(=O)C(Cl)=C1Cl (configuration not stated) 4.19%
Cn1nc(C(=O)NCCOc2ccccc2)c2ccccc2c1=O -0.35%
CCOC(=O)CSCC(NC(=O)OC(C)(C)C)C(=O)OCC (configuration not stated) 0.56%
CCOC(=O)C(CSCC(=O)c1ccc(Cl)cc1)NC(=O)OC(C)(C)C (configuration not stated) 25.7%
CCN(CC)S(=O)(=O)c1ccc(N)cc1 11.4%
CCCSc1ccc(C(=O)Nc2ccc(Cl)cc2)cn1 -6.5%
COc1ccc(-n2c(C)cc(/C=C(\C#N)C(=O)NCc3ccco3)c2C)cc1 -8.8%
Cc1cc(/C=C(\C#N)C(=O)NCc2ccco2)c(C)n1-c1cccnc1 20.4%
Cc1ccc(-n2c(Cc3cccn3C)nnc2SCC(=O)NCc2ccco2)cc1 20.7%
Cc1ccc(Cn2ccc(C3CC3)n2)cc1 -1.75%
COC(=O)C1=C(O)C2(C(=O)O)CC(C(=O)OC)=C(O)C(C(=O)O)(C1)C2 -3.67%
CC(=O)NC1(C(=O)O)CCCC1 9.39%
Cc1ccc(S(=O)(=O)NCCCCCC(=O)Nc2ccccc2)cc1 3.08%
CCN1C(=O)/C(=C2/C=Cc3ccccc3N2CC)SC1=S -0.63%
CC(C)CC1C(C#N)=C(N)Oc2n[nH]c(-c3cccs3)c21 (configuration not stated) 73.3%
CC(C)(C)c1[nH]nc2c1C(c1cccnc1)C(C#N)=C(N)O2 (configuration not stated) 5.24%
Cc1[nH]nc2c1C(CC(C)C)C(C#N)=C(N)O2 (configuration not stated) 14.9%
Cc1[nH]nc2c1C(c1ccsc1)C(C#N)=C(N)O2 (configuration not stated) 29.4%
N#CC1=C(N)Oc2n[nH]c(-c3ccccc3)c2C1c1ccncc1 (configuration not stated) 62.5%
CCCc1[nH]nc2c1C(c1ccsc1)C(C#N)=C(N)O2 (configuration not stated) 2.74%
CCc1[nH]nc2c1C(c1cccnc1)C(C#N)=C(N)O2 (configuration not stated) 11.3%
CCCc1[nH]nc2c1C(c1ccncc1)C(C#N)=C(N)O2 (configuration not stated) 30.1%
CO/N=C/NC(=O)c1c(OC)ccnc1Oc1ccccc1 6.63%
CSCCC(NC(=O)c1ccc([N+](=O)[O-])cc1Cl)C(=O)OCC(=O)N(C)C (configuration not stated) -3.36%
O=C(Nc1ccccc1C(=O)N1CCOCC1)C1CCCO1 (configuration not stated) -7.06%
CCCc1[nH]nc2c1C(c1cccnc1)C(C#N)=C(N)O2 (configuration not stated) 9.46%
CC(C)c1[nH]nc2c1C(c1cccnc1)C(C#N)=C(N)O2 (configuration not stated) 13.5%
COC(=O)Cc1[nH]nc2c1C(c1ccc(O)c(OC)c1)C(C#N)=C(N)O2 (configuration not stated) 17.1%
CCCc1[nH]nc2c1C(Cc1ccccc1)C(C#N)=C(N)O2 (configuration not stated) 28.5%
Cc1[nH]nc2c1C(CCc1ccccc1)C(C#N)=C(N)O2 (configuration not stated) 68.1%
CCCc1[nH]nc2c1C(c1ccc(O)c(OC)c1)C(C#N)=C(N)O2 (configuration not stated) 29.1%
Cc1ccc(C2C(C#N)=C(N)Oc3n[nH]c(C)c32)cc1 (configuration not stated) 52.9%
Cc1ccc(-c2ccc(C3C(C#N)=C(N)Oc4n[nH]c(C)c43)o2)cc1 (configuration not stated) 15.7%
CC(C)NC(=O)/C=C/C(=O)O -17.6%
CCn1c(NCc2ccco2)nc2ccccc21 3.48%
Cc1cc(C)cc(OCC(=O)OCC(=O)c2ccc3c(c2)NC(=O)CO3)c1 -0.31%
O=C(CNC(=O)c1ccccc1)NCC(=O)OCc1ccccc1Cl -2.59%
O=C(CN(c1ccccc1)S(=O)(=O)c1ccc(F)cc1)NC1CCS(=O)(=O)C1 (configuration not stated) 8.02%
CCOc1ccc(CC(=O)N2CCN=C2SCc2ccc([N+](=O)[O-])cc2)cc1 -3.75%
Cc1cc(C)c2cc(C(=O)N3CCC(Cc4ccccc4)CC3)[nH]c2c1 -4.41%
COC(=O)c1ccc(C(=O)OC)c(NC(=O)CSc2cccc[n+]2[O-])c1 -1.81%
Cc1ccc(-c2csc(/C(C#N)=C(\O)CCl)n2)cc1 6.37%
Cc1ccc(C2C(C#N)=C(N)Oc3nc(-c4ccccc4)[nH]c32)o1 (configuration not stated) 94%
N#CC1=C(N)Oc2cc3ccccc3cc2C1c1cccnc1 (configuration not stated) 0.21%
Cc1ccc(-c2c(C#N)c(N)nc3c2CCCC3)s1 9.55%
CC(=O)c1cc(Cl)ccc1OC(=O)c1ccco1 -7.24%
CC(=O)c1nn(-c2cccc(Cl)c2)cc1C(=O)c1ccco1 -0.97%
CN(C)CCNC(=O)C(c1ccccc1)c1ccccc1 4.43%
COc1cccc(C(=O)NNC(=O)C(=O)N2CCCCC2)c1 5.57%
O=C(Nc1ccc(C(=O)O)cc1)/C(=C\c1ccc2c(c1)OCO2)NC(=O)c1ccc(Br)o1 12%
O=C(Nc1cccc(C(=O)O)c1)/C(=C/c1ccc2c(c1)OCO2)NC(=O)c1cccc(Br)c1 51.7%
COCCn1nnnc1C(c1ccccc1OC)N1CCN(c2ccccc2F)CC1 (configuration not stated) 0.44%
O=C(Cc1ccccc1)N1CCCC(c2nc(-c3ccc(S(=O)(=O)N4CCCC4)cc3)no2)C1 (configuration not stated) 0.8%
O=C(O)CCn1cc(/C=C/C(=O)c2ccc(Cl)cc2)c(-c2cccc(Br)c2)n1 6.04%
O=C(O)CCn1cc(/C=C/C(=O)c2ccc(Cl)cc2)c(-c2ccc(Br)cc2)n1 31.8%
CN(C)c1ccc(/C=N/NC(N)=S)cc1[N+](=O)[O-] -6.38%
Nc1nonc1C(=O)N/N=C/c1cccc([N+](=O)[O-])c1 39.7%
CCCNS(=O)(=O)c1ccc(N2CCCC2=O)c([N+](=O)[O-])c1 -2.44%
CC(C)N(C(=O)C1CC(=O)OC12CCCCC2)C(C)C (configuration not stated) -0.49%
CCC(=O)Nc1c(-c2ccc(OC)cc2)c(=O)c2ccccc2n1C 0.6%
Cc1ccc(NS(=O)(=O)Cc2ccccc2)nc1 -10.1%
O=S(=O)(Cc1ccccc1)Nc1ccc(Br)cn1 8.11%
Cc1nc2c(cc1C(=O)N/N=C/c1ccc(O)c(O)c1)c(=O)n(C)c(=O)n2C 13.8%
Cc1ccccc1N1C(=O)CC2(CCCC2)CC1=O -2.41%
Cc1ccc(/C=C2\NC(=S)NC2=O)cc1[N+](=O)[O-] -1.94%
CN(C)c1ccc(/C=N/N=C(N)N)cc1[N+](=O)[O-] 58.3%
COc1cc(/C=N/NC(N)=O)ccc1OC(=O)c1ccc(C)cc1 -1.66%
Cc1ccc(-n2nnc3c(=O)n(CC(=O)N4CCC(C)CC4)cnc32)cc1 13.8%
OC1COC(OCC2OC(OCc3ccccc3)C(O)C(O)C2O)C(O)C1O (configuration not stated) -0.69%
Cc1ccc(C(=O)O/N=C(\c2ccccc2)c2cccnc2)cc1 -5.37%
CC(=O)C1(C)N(O)C(C)(C)C(c2cccs2)=[N+]1[O-] (configuration not stated) 11.1%
CC1(C)N(O)CC(c2cccs2)=[N+]1[O-] 39.9%
NNC(=O)c1ccc(COc2ccc3ccccc3c2)o1 7.87%
O=C1C2C3C=CC(CC3)C2C(=O)N1/N=C/c1ccc(O)cc1 (configuration not stated) 12.3%
COc1cc(/C=N/N2C(=O)c3ccccc3C2=O)ccc1O 10.3%
O=C1c2ccccc2C(=O)N1/N=C/c1ccc(O)c(O)c1O 9.31%
COc1cc(/C=N/N2C(=O)C3C4C=CC(CC4)C3C2=O)ccc1O (configuration not stated) 18.2%
O=C(Cn1cnc2c(cnn2-c2ccccc2)c1=O)NC1CCCC1 -1.27%
O=C(Nc1cccnc1)c1ccccc1O 8.37%
CCN(C(=O)COC(=O)c1cc(-c2ccccc2)nn1-c1ccccc1)C1CCS(=O)(=O)C1 (configuration not stated) -0.44%
COc1ccc(NC(=O)CSc2nnc(-c3cccs3)n2-c2ccccc2)cc1 0.69%
O=C(CSc1nnc(-c2cccs2)n1-c1ccccc1)Nc1ccccc1 8.55%
CCOC(=O)C1=C(O)C(=O)N(c2ccc(S(N)(=O)=O)cc2)C1c1cccc([N+](=O)[O-])c1 (configuration not stated) 0.08%
O=C(C1=C(O)C(=O)N(CCN2CCOCC2)C1c1ccncc1)c1ccco1 (configuration not stated) 17.6%
Cc1ccc(SC(C)C(=O)Nc2c(C)n(C)n(-c3ccccc3)c2=O)cc1 (configuration not stated) -0.12%
Cc1c(NC(=O)C(C)Sc2ccccc2)c(=O)n(-c2ccccc2)n1C (configuration not stated) 8.89%
Cc1c(NC(=O)CSc2nnc(Nc3ccccc3)s2)c(=O)n(-c2ccccc2)n1C 20.1%
Cc1nnc(SC(C)C(=O)Nc2c(C)n(C)n(-c3ccccc3)c2=O)n1N (configuration not stated) 11.1%
O=C(O)CCn1c(C2CCCCC2)nc2ccccc21 10.6%
CCc1cccc(NC(=O)CCSCCC(=O)Nc2cccc(CC)c2)c1 10.7%
O=C(CSCc1cccc(CSCC(=O)Nc2ccccc2)n1)Nc1ccccc1 6.32%
CC(C)OC(=O)CSc1ncnc2c1cnn2-c1ccccc1 -11.6%
S=C(NCc1ccco1)Nc1ccccc1Cl 2.12%
Cc1cc(NS(=O)(=O)c2ccc(NC(=O)c3cnc4sccn4c3=O)cc2)nc(C)n1 -3.04%
Cc1noc(NS(=O)(=O)c2ccc(NC(=O)c3cnc4scc(C)n4c3=O)cc2)c1C 49.8%
Cc1cc(C)nc(NS(=O)(=O)c2ccc(NC(=O)CN3C(=O)c4ccccc4C3=O)cc2)n1 8.34%
COc1cc(NS(=O)(=O)c2ccc(NC(=O)CN3C(=O)c4ccccc4C3=O)cc2)nc(OC)n1 45.7%
